Results on eight compounds are retold here after PubChem BioAssay.

Test [1] is described as follows: growth inhibition of DIPG glioma cells, dose response, cell-based, SU-DIPG-XVII, MIPE5.0, CellTiter-Glo, qHTS (AID 1347060; cut-off not given, nearly all actives have AC50 up to about 26 µM;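 on AC50: cells exposed to compound for 48 hours before viability readout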). The conditions noted are these: SU-DIPG-XVII viability, CellTiter-Glo ATP luminescence.
Test [2] is described as follows: growth inhibition of DIPG glioma cells, dose response, cell-based, SU-DIPG-XIII, MIPE5.0, CellTiter-Glo, qHTS (AID 1347064; cut-off not given, nearly all actives have AC50 up to about 23 µM;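 on AC50: cells exposed to compound for 48 hours before the viability read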). Conditions: SU-DIPG-XIII viability, CellTiter-Glo ATP luminescence.
A short description of test [3]: viability loss in pontine glioma line – cell-based, SU-DIPG-XXV, MIPE5.0, CellTiter-Glo, qHTS, dose response (AID 1347065; cut-off not given, nearly all actives have AC50 up to about 26 µM;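 further: cells exposed to compound for 48 hours before ATP readout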). Conditions: CellTiter-Glo ATP luminescence.
Test [4] in a line: JHH-DIPG-1 glioma cell viability, MIPE5.0 library, CellTiter-Glo luminescence, qHTS (AID 1347067; cut-off not given, nearly all actives have AC50 up to about 26 µM;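 further: cells exposed to compound for 48 hours before readout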). The conditions noted are these: JHH-DIPG-1 glioma viability, CellTiter-Glo ATP luminescence.
The nature of test [5]: SU-DIPG-VI glioma cell viability, MIPE4.0 library, CellTiter-Glo luminescence, qHTS (AID 1347066; cut-off not given, nearly all actives have AC50 up to about 30 µM;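 further: cells exposed to compound for 48 hours before readout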). The conditions noted are these: CellTiter-Glo ATP luminescence.
The nature of test [6]: SU-DIPG-XXV glioma cell viability, MIPE5.0 library, qHTS (AID 1347068; cut-off not given, nearly all actives have IC50 up to about 30 µM).
The nature of test [7]: modifiers of HSF1 nuclear foci, imaging, Selleck Cancer Library (AID 1347162; in the data active means plate-normalised HSF1 focus index below about 0.46). The conditions noted are these: human cells, at 10 µM; SSMD: measured here: HSF1 foci SSMD mean; cell count: measured here: cell number; plate-normalised HSF1 focus index: stronger effect = lower value.
Test [8] is described as follows: sensitizers of A549 cells to miR-34 induction, primary screen, imaging, A549 dox-inducible miR-34, nuclei and caspase counts (AID 1347080;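 active means compounds whose cell count with miR-34 switched on is under 0.7 times the count with it off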). The conditions noted are these: A549 miR-34 inducible, Hoechst nuclei count, 48 h.
Test [9] can be described thus: survival rescue of mitochondrial mutant cells in low glucose, primary screen, MELAS cybrids, Rieske KO mouse fibroblasts, CellTiter-Glo (AID 1508586;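 active means mean z-score across replicates of 1.96 or higher in either the MELAS or the Rieske mutant cell line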;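 further: z relative to plate mean and SD of compound and empty wells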).
The nature of test [10]: ovarian cancer cell viability with rucaparib, profiling panel, oncology-focused library, rucaparib conditional (AID 1508598). Conditions: patient-derived ovarian cancer cells, CellTiter-Glo viability, 144 h, stronger effect = lower value.

Structures are written as SMILES. Inconclusive results are not listed. Calls of active or inactive are those of the source.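 How the source made its calls, unless noted: active means normalized viability below 100% at a tested concentration; inactive means the rest.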

Turning to `CCn1c(=O)c(-c2ccn[nH]2)cc2c(C)nc(N)nc21`, the concentration at half-maximal activity (AC50) is 7.42 µM (active) in test [1], 5.9 µM (active) in test [2] and 4.17 µM (active) in test [3].
Take `CCCCN(CCCC)C(=O)CN1C[C@H](c2ccc3c(c2)OCO3)[C@@H](C(=O)O)[C@@H]1c1ccc(OC)cc1`: the call in test [1], in test [2], in [3] and in test [4] was inactive.
On to `CCC[C@H](NC(=O)[C@@H]1[C@H]2CCC[C@H]2CN1C(=O)[C@@H](NC(=O)[C@@H](NC(=O)c1cnccn1)C1CCCCC1)C(C)(C)C)C(=O)C(=O)NC1CC1`, for which the call in test [1], in test [2], in [3], in [5] and in test [6] was inactive. The concentration at half-maximal activity (AC50) in test [4] is 18.6 µM (active).
As for `CC1Oc2cc(cnc2N)-c2c(nn(C)c2C#N)CN(C)C(=O)c2ccc(F)cc21` (stereo not given), the AC50 is 14.8 µM (active) in test [1], 6.61 µM (active) in test [2] and 7.42 µM (active) in test [3]. In [4], the compound was classed as inactive.
For `COc1cccc2c1c(O)c(C(=O)N(C)c1ccc(C(F)(F)F)cc1)c(=O)n2C`, the compound was called inactive in [1], in test [2], in test [3] and in test [4].
Regarding `CCOc1ccc(Cc2cc([C@@H]3O[C@H](CO)[C@@H](O)[C@H](O)[C@H]3O)ccc2Cl)cc1`, the outcome in [1], in [2], in test [3], in test [5], in test [4] and in [6] was inactive. The compound also registered an SSMD in test [7] of 1.4. The cell count in test [7] came out at 6780. Besides, the plate-normalised HSF1 focus index in [7] is 1.07 (inactive).
For `CCCc1cc(C)[nH]c(=O)c1CNC(=O)c1cc(-c2ccnc(N3CCN(C)CC3)c2)cc2c1cnn2C(C)C`, the result in [1], in test [2] and in [3] was inactive.
As to `NC(=O)C1CCCc2c1[nH]c1ccc(Cl)cc21` (stereo not given), the call in test [1], in test [2], in [3], in test [5], in [4] and in test [6] was inactive. Besides, the fold change was 1.01 (inactive) in [8] (stronger effect = lower value, cell number ratio, induced over uninduced) and 0.695 in test [8] (measured here: relative caspase fold change +Dox/-Dox). The cell count in test [8] (measured here: total cells with miR-34 induction, stronger effect = lower value) was 7360; in test [8] (measured here: total cells without miR-34 induction), 7260; in [7], 6830. For the same compound, the SSMD in [7] amounted to 1.46. The plate-normalised HSF1 focus index in test [7] was 1.08 (inactive). Further, the z-score was -0.456 (inactive) in [9] (MELAS cybrid survival, CellTiter-Glo 48 h, stronger effect = higher value) and -0.725 in [9] (Rieske KO mouse fibroblast survival, CellTiter-Glo 72 h). Besides, the viability in test [10] (at 0.000305 µM, OCI-C5x cells, with rucaparib 10 µM, 100% = cells with rucaparib alone) is 114% (inactive); in test [10] (at 0.000305 µM, OCI-C5x cells, without rucaparib), 113% (inactive); in test [10] (at 0.000305 µM, OCI-P5x cells, with rucaparib 20 µM, 100% = cells with rucaparib alone), 92.1% (active); in [10] (at 0.000305 µM, OCI-P5x cells, without rucaparib) it was 96.9% (active); in test [10] (at 0.00122 µM, OCI-C5x cells, with rucaparib 10 µM, 100% = cells with rucaparib alone), 118% (inactive); in test [10] (at 0.00122 µM, OCI-C5x cells, without rucaparib), 119% (inactive). The viability in test [10] (at 0.00122 µM, OCI-P5x cells, with rucaparib 20 µM, 100% = cells with rucaparib alone) was 109% (inactive); in [10] (at 0.00122 µM, OCI-P5x cells, without rucaparib) it was 101% (inactive); in test [10] (at 0.00488 µM, OCI-C5x cells, with rucaparib 10 µM, 100% = cells with rucaparib alone) it was 117% (inactive); in test [10] (at 0.00488 µM, OCI-C5x cells, without rucaparib) it was 114% (inactive); in test [10] (at 0.00488 µM, OCI-P5x cells, with rucaparib 20 µM, 100% = cells with rucaparib alone) it was 105% (inactive); in [10] (at 0.00488 µM, OCI-P5x cells, without rucaparib), 111% (inactive). The viability in test [10] (at 0.0195 µM, OCI-C5x cells, with rucaparib 10 µM, 100% = cells with rucaparib alone) was 106% (inactive); in test [10] (at 0.0195 µM, OCI-C5x cells, without rucaparib), 115% (inactive); in test [10] (at 0.0195 µM, OCI-P5x cells, with rucaparib 20 µM, 100% = cells with rucaparib alone), 109% (inactive); in [10] (at 0.0195 µM, OCI-P5x cells, without rucaparib) it was 116% (inactive); in test [10] (at 0.0781 µM, OCI-C5x cells, with rucaparib 10 µM, 100% = cells with rucaparib alone), 113% (inactive); in [10] (at 0.0781 µM, OCI-C5x cells, without rucaparib), 112% (inactive). The viability in test [10] (at 0.0781 µM, OCI-P5x cells, with rucaparib 20 µM, 100% = cells with rucaparib alone) was 105% (inactive); in [10] (at 0.0781 µM, OCI-P5x cells, without rucaparib) it was 117% (inactive); in test [10] (at 0.313 µM, OCI-C5x cells, with rucaparib 10 µM, 100% = cells with rucaparib alone), 112% (inactive); in test [10] (at 0.313 µM, OCI-C5x cells, without rucaparib) it was 124% (inactive); in test [10] (at 0.313 µM, OCI-P5x cells, with rucaparib 20 µM, 100% = cells with rucaparib alone), 105% (inactive); in [10] (at 0.313 µM, OCI-P5x cells, without rucaparib), 120% (inactive). For the same compound, the viability in test [10] (at 1.25 µM, OCI-C5x cells, with rucaparib 10 µM, 100% = cells with rucaparib alone) was 109% (inactive); in test [10] (at 1.25 µM, OCI-C5x cells, without rucaparib), 118% (inactive); in test [10] (at 1.25 µM, OCI-P5x cells, with rucaparib 20 µM, 100% = cells with rucaparib alone), 107% (inactive); in [10] (at 1.25 µM, OCI-P5x cells, without rucaparib), 120% (inactive); in [10] (at 5 µM, OCI-C5x cells, with rucaparib 10 µM, 100% = cells with rucaparib alone), 100% (active); in test [10] (at 5 µM, OCI-C5x cells, without rucaparib), 124% (inactive). Besides, the viability in test [10] (at 5 µM, OCI-P5x cells, with rucaparib 20 µM, 100% = cells with rucaparib alone) is 95% (active); in test [10] (at 5 µM, OCI-P5x cells, without rucaparib) it was 114% (inactive).
